This note sets out measurements from PubChem BioAssay AID1259318 (Sanford-Burnham Center for Chemical Genomics, 2017).

The campaign covered roughly 370,000 compounds. About 3,000 (0.81%) were called active.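 How the source made its calls: active means activity above about 14% (limit read from the data; passing the limit was not always enough); inactive means the rest.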 The entries come from a sample that favours actives as a whole.

Nuclear receptor subfamily 1 group D member 1 (Homo sapiens), sequence (P20393 whole entry, looked up): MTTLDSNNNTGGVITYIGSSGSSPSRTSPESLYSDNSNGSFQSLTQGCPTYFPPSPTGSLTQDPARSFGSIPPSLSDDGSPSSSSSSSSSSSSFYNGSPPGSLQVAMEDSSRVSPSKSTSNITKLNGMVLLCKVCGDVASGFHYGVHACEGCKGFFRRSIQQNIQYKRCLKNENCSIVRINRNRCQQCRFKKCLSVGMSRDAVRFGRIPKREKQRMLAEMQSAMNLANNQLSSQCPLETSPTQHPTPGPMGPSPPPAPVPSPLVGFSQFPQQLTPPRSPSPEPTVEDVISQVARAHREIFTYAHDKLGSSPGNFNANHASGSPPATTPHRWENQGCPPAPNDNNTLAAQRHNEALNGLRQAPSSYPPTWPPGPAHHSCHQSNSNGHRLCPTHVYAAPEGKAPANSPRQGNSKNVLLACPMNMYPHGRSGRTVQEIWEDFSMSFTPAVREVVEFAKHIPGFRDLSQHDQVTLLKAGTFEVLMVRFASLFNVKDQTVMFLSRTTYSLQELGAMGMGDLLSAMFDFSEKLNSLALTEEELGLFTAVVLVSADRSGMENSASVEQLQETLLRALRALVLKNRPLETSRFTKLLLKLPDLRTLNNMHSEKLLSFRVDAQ

This assay addresses Nuclear receptor subfamily 1 group D member 1 (Homo sapiens) (UniProt P20393). The experiment in a line: Rev-erbα–DNA interaction modulation – biochemical, FITC-DNA, fluorescence polarization, uHTS, primary screen (AID 1259318).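 Further: 0% = DMSO wells with 35 nM protein and 100% = DMSO wells with 750 nM protein.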 To be noted: Rev-erbα–FITC-DNA binding, 90 min, at 10 µM, stronger effect = higher value. For orientation: Polarisation of emitted light reports the rotation of a fluorescent probe.
On to `O=C(Nc1ccc(F)cc1)C1CCCN(S(=O)(=O)c2ccc(-n3cnnn3)cc2)C1` (centres undefined), for which the activity was 4.65% (inactive).

On to `COc1ccc(C2=NN(C(=O)CSc3nc(=O)n4ccc(C)cc4n3)C(c3ccc(C)cc3)C2)cc1` (centres undefined), for which the activity was 37.8% (active).

Take `Cc1cc2cc3c(cc2nc1SCC(=O)Nc1c(C)cccc1C)CCC3`: the activity was 63.4% (active).

With `CN(CCc1ccccn1)S(=O)(=O)c1ccc2c3c(cccc13)C(=O)N2`, the activity is 1.1% (inactive).

Regarding `CCOc1nc(-c2ccc(OC)cc2)ccc1-c1noc(-c2cc(OC)c(OC)c(OC)c2)n1`, the activity was 26.3% (active).

Turning to `C#CCN(N(C)c1ncc(C(F)(F)F)cc1Cl)S(=O)(=O)c1ccc2ccccc2c1`, the activity was 7.14% (inactive).

Regarding `Cn1c(=O)[nH]c(=O)c2c1nc(CN(Cc1ccccc1)Cc1ccccc1)n2CCN1CCOCC1`, the activity was -1.09% (inactive).

As to `CCOC(=O)c1c(NC(=O)C2CC=CCC2C(=O)O)sc(C)c1CC` (centres undefined), the activity is -10.6% (inactive).

Regarding `COCC(=O)N[C@@H]1C[C@@H]2O[C@@H](CO)CC[C@@H]2O[C@@H]1CCc1ccc(-c2ccccc2)cc1`, the activity was -1.13% (inactive).

On to `O=C(CCn1c(=S)[nH]c2cc3c(cc2c1=O)OCO3)NCc1ccc(Cl)cc1`, for which the activity is 21.7% (active).

For the molecule `N#Cc1cccc(NC(=O)COC(=O)c2ccccc2C(=O)c2ccc(Cl)c([N+](=O)[O-])c2)c1`, the activity is 3.08% (inactive).

`CS(=O)(=O)c1ccc(Cl)c(NC(=O)COC(=O)c2ncc(Cl)c(Cl)c2Cl)c1`: the activity is -0.27% (inactive).

Consider `O=C(NCc1cccnc1)c1ccc(CS(=O)(=O)c2ccc(Br)cc2)o1`, for which the activity is -2.47% (inactive).

Consider `C[C@@H]1CN([C@@H](C)CO)C(=O)c2cccc(NC(=O)Nc3cccc4ccccc34)c2O[C@H]1CN(C)S(=O)(=O)c1ccccc1F`, for which the activity was -2.31% (inactive).

Consider `O=C(COc1ccc(Cl)cc1)N1CCN(S(=O)(=O)c2ccc(Cl)cc2)CC1`, for which the activity is -0.97% (inactive).

Regarding `COc1ccccc1C(=O)Oc1ccc(N2C(=O)CCC2=O)cc1`, the activity was -3.5% (inactive).

Regarding `O=C(Nc1cc(Cl)cc(Cl)c1)OCCN1CCCC12CCC(c1ccccc1)CC2` (centres undefined), the activity is -2.58% (inactive).

Take `C=C(C)C1CC=C(C)/C(=N/NC(=O)CCCNc2cccc(C)c2)C1` (centres undefined): the activity was -3.69% (inactive).

`Cc1ccc(-c2ccc(CN3C(C)C(=O)N(Cc4cn(CCC5OCCCO5)nn4)CCS3(=O)=O)cc2)cc1` (centres undefined): the activity is 1.81% (inactive).

Regarding `O=C(CS(=O)(=O)c1cn(Cc2cccc(F)c2)c2ccccc12)N1CCCCC1`, the activity was -9.9% (inactive).

Regarding `COc1ccc(C(=O)OCc2cc(=O)n3ccsc3n2)cc1F`, the activity was 3.21% (inactive).

With `O=C(Nc1cccc(Cl)c1)OC1CC2CC1[C@H]1CCCCN1[C@H]2Cc1ccccc1` (some centres undefined), the activity is 0.26% (inactive).

Take `C/C=C/C=C/C(=O)OCC(=O)Nc1ccc(Cl)cc1`: the activity is -1.79% (inactive).

`Cc1cccc(NC(=O)CCn2c(=O)oc3ccccc32)c1`: the activity is 4.67% (inactive).
